Data: PubChem BioAssay (Tox21)
Results filed as inconclusive are left out. Values without a mark were called inactive. Calls of active or inactive are those of the source. The call rests on the fitted dose curve; in most records, active means well fitted activation curve with a large enough effect in the signal ratio in the repeat runs (not every such curve was filed as active); inconclusive means weak or mixed curves; inactive means flat fitted curve, though single readings scatter; the % refers to the signal ratio.

test: qHTS assay to identify small molecule agonists of H2AX (AID 1224845); conditions: CHO-K1 phospho-H2AX Ser139 HTRF, 3 h; series mostly up to 154 µM; activation (H2AX phosphorylation): at the top concentration
Description: National Center for Advancing Translational Sciences [NCATS]
NIH Chemical Genomics Center [NCGC]
U.S. Environmental Protection Agency [EPA]
National Institutes of Environmental Health Sciences [NIEHS]
National Toxicology Program [NTP]
U.S. Food and Drug Administration [FDA]
HTRF phospho-H2AX (Ser139) assay (Cisbio Bioassays, US) enables the quantitative detection of the histone variant H2AX when phosphorylated on serine 139. When double-stranded DNA breaks, either by ionizing radiation or endogenous physiological processes, H2AX becomes phosphorylated at Ser139. This phospho-Ser139 serves as a sensitive biomarker for the detection of such breaks, localizing the site of DNA repair. So, HTRF phospho-H2AX Ser139 is a pertinent assay to study genome stability, the cell cycle, DNA repair, and it serves as a biomarker for cancer, and to understand aging. Wild type CHO-K1 cells were used to identify the inducers of Phospho-H2AX Ser 139 from the Tox21 10K compound collections.
Tox21 Assay Protocol Summary:
The CHO-K1 cells suspended in culture medium containing 10% FBS were dispensed at 1000 cells/ 3 ul/well in 1536-well white wall/solid bottom plates (Greiner Bio-One North America, NC) using a Multidrop Combi (Thermo Fisher Scientific Inc., Waltham, MA). After the assay plates were incubated at 37C overnight, 23 nl of compounds at 15 concentrations (from 5-48 columns) or positive control (from 1 to 4 columns) were transferred to the assay plates using a Pintool station (Wako, San Diego, CA) into each well resulting in a final DMSO concentration of 0.76%. After 3hr incubation at 37C, 1 uL/well Supplemented Lysis buffer (diluted 100 fold blocking reagent in lysis buffer) (HTRF Phospho-H2A.X (S139) Assay kit from Cisbio US Inc., Bedford, MA) was added using a Flying Reagent Dispenser (FRD) (Aurora Discovery, CA). After 10sec spin at 1000 rpm in a plate centrifuge, the assay plates were incubated at room temperature for 30 min. Then followed by the addition of 1 uL/well detection buffer (containing a mixture of two antibodies, one labeled with cryptate, Anti pH2AX (S139)-K and another labeled with d2, Anti H2AX-d2) using FRD. After incubation at room temperature for 24 hr, the time resolved fluorescence at excitation 320 nm and emissions at 665 nm and 620 nm was measured using an Envision plate reader (PerkinElmer, Waltham, MA).
On the % scale 0 is the no-effect control and ±100 the full control effect; potency means the concentration at half of the fitted maximal effect.

Compound | activation (H2AX phosphorylation) | Potency
O=[N+]([O-])c1ccc(O)cc1C(F)(F)F | 1.36% | –
COc1cc(/C=C/c2ccccc2)oc(=O)c1 | -2.87% | –
S=c1nccc[nH]1 | -0.305% | –
CCCCCCCCCCCCCC[N+](C)(C)C | – | inactive
Cl[Si](Cl)(c1ccccc1)c1ccccc1 | -3.72% | –
CCC(CC)C(C)CCOC(C)=O (stereo not given) | 0.95% | –
O=C1CCc2ccc(OCCCCN3CCN(c4cccc(Cl)c4Cl)CC3)cc2N1 | 6.44% [at 70.9 µM] | –
Cc1cc(C(C#N)c2ccc(Cl)cc2)c(Cl)cc1NC(=O)c1cc(I)cc(I)c1O (stereo not given) | 0.0347% [at 70.9 µM] | –
CCN1C(=O)c2ccccc2C1Nc1ccc(OCCN2CCCCC2)cc1 (stereo not given) | -1.25% [at 70.9 µM] | –
CCCCCCCCCCOC(=O)c1ccccc1C(=O)OCCCCCCCC | -0.456% | –
ClCCl | 0.213% | –
COC(C)=O | -0.0928% | –
Cc1cccc(C)c1NC(=O)c1ccc(N)cc1 | -1.03% [at 70.9 µM] | –
Cc1c(C)c2c(c(C)c1OC(=O)c1cccnc1)CC[C@@](C)(CCC[C@H](C)CCC[C@H](C)CCCC(C)C)O2 | -2.95% [at 70.9 µM] | –
O=C(O)c1cccc(C(F)(F)F)c1 | -2.1% | –
Cc1ccc(C(C)C)cc2c(C)ccc1-2 | -0.0607% [at 70.9 µM] | –
Nc1ccc(C(=O)O)c(O)c1 | 0.284% [at 70.9 µM] | –
CCC(CC)(CC(=O)Nc1cccc(/C=C/c2nc(C3CCC3)cs2)c1)C(=O)O | 0.87% [at 70.9 µM] | –
Nc1nc(-c2ccccc2)cs1 | 0.396% | –
C#Cc1ccc(-c2ccccc2F)cc1 | 0.307% [at 70.9 µM] | –

Compound | activation (H2AX phosphorylation) | Potency
O=C(O)c1cc(-c2ccc(F)cc2F)ccc1O | 1.27% [at 70.9 µM] | –
O=C(/C=C/c1ccccc1)OC/C=C/c1ccccc1 | -0.917% | –
O=C(O)c1ccc2cc(C(=O)O)ccc2c1 | -1.4% | –
CC/C=C\CCCCCO | 0.844% | –
CN(C)Cc1ccccc1O | 0.359% | –
O=C(O)Cc1ccccc1Nc1c(Cl)cccc1Cl | – | inactive
O=C1NC(=O)[C@@H]2CC=CC[C@H]12 | 0.642% | –
CN(C)C(=O)COC(=O)Cc1ccc(OC(=O)c2ccc(N=C(N)N)cc2)cc1 | -2.38% [at 70.9 µM] | –
CCc1ccc(Br)cc1 | 3.1% | –
CC[N+](CC)(CC)CCOC(=O)C(C1CCCC1)C1CCCC1 | -2.88% [at 70.9 µM] | –
CC(C)Cn1cnc2c(N)nc3ccccc3c21 | -2.05% [at 31.6 µM] | –
COc1cccc2c1C(=O)c1c(O)c3c(c(O)c1C2=O)C[C@@](O)(C(C)=O)C[C@@H]3O[C@H]1C[C@H](N)[C@H](O)[C@H](C)O1 | – | 39.1 nM (active)
O=C(O)CN(CCN(CC(=O)O)CC(=O)O)CC(=O)O | – | 4520 nM (active)
CC[C@H](C)COC(=O)/C=C/c1ccc(N=Cc2ccc(OC)cc2)cc1 | -1.78% | –
Sc1nc2ccccc2s1 | 1.96% | –
CCN(CCN)c1cccc(C)c1 | – | inactive
CC(C)(C)NSc1nc2ccccc2s1 | 1.86% | –
CCCC1CCC(=O)CC1 | 0.537% | –
CC1(C)[C@@H](O)CC[C@]2(C)[C@H]3C(=O)C=C4[C@@H]5C[C@@](C)(C(=O)O)CC[C@]5(C)CC[C@@]4(C)[C@]3(C)CC[C@@H]12 | 4.28% | –
OC/C=C/CO | -1.03% | –
